In the library only some 3.4% were active in any assay of this set; here they are far more common.
PAFAH1B2 inh = blocks human PAF acetylhydrolase 1b catalytic subunit 2; recombinant PAFAH1B2, FP-rhodamine activity probe, fluorescence polarization; inhibition, % at 3.39 µM; AID 492953; actives 1.2% (n = 340,000);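 active means inhibition above the mean of all tested compounds plus 3 SD, cut at about 24% in these data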;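 further: 0% = enzyme with DMSO and 100% = wells lacking PAFAH1B2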
Target sequence (P68402 whole entry, looked up): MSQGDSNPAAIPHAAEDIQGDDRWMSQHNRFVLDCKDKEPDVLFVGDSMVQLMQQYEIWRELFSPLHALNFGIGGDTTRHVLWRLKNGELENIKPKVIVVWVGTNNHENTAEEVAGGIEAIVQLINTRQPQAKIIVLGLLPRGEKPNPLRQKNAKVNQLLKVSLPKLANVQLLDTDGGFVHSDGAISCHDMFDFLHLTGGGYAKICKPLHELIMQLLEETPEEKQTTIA
PP5 inh = PP5 (human) phosphatase inhibition; purified PP5c, OMFP substrate fluorescence; inhibition, % at 6.7 µM; actives 0.18% (n = 320,000); P53041; AID 1987;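 active means inhibition above the campaign's mean inhibition across all tested compounds plus 3 SD, cut at about 9.5% in these data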;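 further: 0% = DMSO only and 100% = 100 µM cantharidin control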
PAFAH1B3 inh = PAFAH1B3 (human) inhibition | inhibition, % at 3.39 µM | recombinant PAFAH1B3, FP-rhodamine probe, fluorescence polarization | actives 0.28% (n = 340,000) | Q15102;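 active means inhibition above the screen-wide average of all tested compounds plus 3 SD, cut at about 25% in these data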;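 further: 0% = enzyme with DMSO only and 100% = wells lacking PAFAH1B3 protein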
Target sequence (Q15102 whole entry, looked up): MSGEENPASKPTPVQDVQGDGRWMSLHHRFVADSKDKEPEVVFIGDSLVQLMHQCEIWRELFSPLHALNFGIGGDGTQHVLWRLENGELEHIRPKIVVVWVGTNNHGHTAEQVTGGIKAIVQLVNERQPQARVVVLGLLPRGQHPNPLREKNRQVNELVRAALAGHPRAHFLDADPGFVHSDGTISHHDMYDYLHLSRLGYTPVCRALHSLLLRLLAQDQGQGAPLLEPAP
pPAFAH inh = pPAFAH (human) enzyme inhibition; inhibition, % at 3.39 µM; actives 1.5% (n = 330,000); Q13093; recombinant pPAFAH, FP-rhodamine probe fluorescence polarization;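 active means inhibition above the mean inhibition across the screen plus 3 SD, cut at about 25% in these data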;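 further: inhibitors block binding of the rhodamine activity-based probe so polarization drops; 0% = enzyme with DMSO and 100% = wells lacking pPAFAH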
PP1 inh = blocks human PP1-alpha phosphatase, a PP5 counter-screen. inhibition, % at 6.7 µM. actives 0.9% (n = 320,000). purified PP1alpha, OMFP fluorescence. AID 2235;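 active means inhibition above the mean inhibition of all tested compounds plus 3 SD, computed separately for each screening campaign, cut at about 15% in these data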
PAFAH2 inh = inhibitors of human PAFAH2. inhibition, % at 3.39 µM. recombinant PAFAH2, FP-rhodamine activity probe, fluorescence polarization. actives 0.99% (n = 340,000);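 active means inhibition above the mean over all tested compounds plus 3 SD, cut at about 30% in these data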;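 further: inhibitors block probe labeling of enzyme so polarization drops; 0% = enzyme with DMSO and 100% = wells lacking PAFAH2 protein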
PAFAH2 FP conf = confirmation of human PAFAH2 inhibitors; AID 493030; actives 65% (n = 2,300); recombinant PAFAH2, FP-rhodamine activity probe, fluorescence polarization; inhibition, % at 3.39 µM; shares compounds with PAFAH2 inh;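 active means mean inhibition over three repeats above a set limit taken from the earlier primary screen, cut at about 30% in these data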;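 further: inhibitor blocks binding of rhodamine activity probe so polarization falls; 0% = enzyme with DMSO and 100% = wells lacking PAFAH2 protein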
An asterisk follows results filed as active; . = no result given.

SMILES | PAFAH1B2 inh | PP5 inh | PAFAH1B3 inh | pPAFAH inh | PP1 inh | PAFAH2 inh | PAFAH2 FP conf
Cc1ccccc1NC(=S)N/N=C/c1ccc(O)cc1O | 11 | 4 | 6 | 5 | -2 | 33* | 15
CC(C)CCNC(=O)C(c1ccncc1)N(Cc1cccs1)C(=O)Cn1nnc(-c2ccc(F)cc2)n1 (stereo unspecified) | 3 | 4 | 1 | 7 | 6 | 40* | 13
CNc1ccc(Br)cc(C(=O)/C=C/c2cccc(Cl)c2Cl)c1=O | 10 | . | 15 | . | . | 44* | 15
O=C(c1ccc(-n2cncn2)c([N+](=O)[O-])c1)N1CCN(S(=O)(=O)c2ccccc2F)CC1 | 5 | -3 | 9 | -2 | -3 | 1 | .
C(#CC1CCCC1)c1ccc2c(c1)COc1c3ccccc3nn1-2 | 4 | -4 | -4 | 1 | -4 | -2 | .
CN(C)S(=O)(=O)c1ccc(Cl)c(NC(=O)COC(=O)c2ccc(O)cc2)c1 | 2 | -1 | 7 | 14 | -2 | 59* | 55*
COc1cc(N)c(Cl)cc1C(=O)OCC(=O)NCC1CCCCC1 | 0 | . | 6 | 3 | . | 60* | 52*
CN1C[C@@H]2[C@@H]3C(=O)N(C)C(=O)[C@@H]3[C@](Cc3ccccc3)(C1=O)N2C(=O)c1ccccc1 | -1 | . | 4 | . | . | 0 | .
Cc1sc2nc(-c3ccc(Br)cc3)oc(=O)c2c1C | 7 | 2 | 9 | -2 | -3 | 49* | 36*
CC(=O)c1ccc(S(=O)(=O)N2CCC(c3nc4ccccc4[nH]3)CC2)cc1 | 1 | 3 | 1 | 0 | 6 | -9 | .
COc1cccc(CNc2ccc(Br)cn2)c1O | 4 | 0 | 2 | 0 | -4 | 75* | 4
O=C(Cc1ccccc1[N+](=O)[O-])NCC(O)c1ccc2c(c1)OCO2 (stereo unspecified) | -8 | . | -5 | . | . | -1 | .
Cc1cccc(C(=O)OCC(=O)NC23CC4CC(CC(C4)C2)C3)c1O | 11 | . | -4 | 5 | . | 59* | 46*
N#Cc1ccc(/C=N/NC(=S)Nc2ccc(S(=O)(=O)N3CCOCC3)cc2)cc1 | 1 | 2 | 2 | 3 | 1 | 8 | .
COc1cccc(C(=O)O/N=C2\CCS(=O)(=O)c3sccc32)c1 | 8 | -2 | 2 | 13 | 1 | 70* | 37*
COc1ccc(C(=O)NNC(=O)c2cccs2)cc1S(=O)(=O)N1CCOCC1 | 6 | . | 13 | 3 | . | -2 | .
N#Cc1ccccc1NC(=O)COC(=O)c1ccc2c(c1)OCCO2 | 1 | 0 | 7 | 13 | -4 | 73* | 69*
NS(=O)(=O)c1ccc(NC(=O)CN2CCN(S(=O)(=O)c3ccc(F)cc3)CC2)cc1 | 3 | 0 | 4 | 2 | 0 | -2 | .
COc1ccc(C2=NS(=O)(=O)N(C)C(C(=O)Nc3ccc(C(C)=O)cc3)=C2)cc1OC | 2 | 2 | 5 | 8 | -4 | -7 | .
CC(C)(CC(=O)OCC(=O)Nc1ccccc1F)CC1=NS(=O)(=O)c2ccccc2N1 | -7 | 3 | 1 | 0 | -1 | 31* | 28
O=c1c(C(c2c(O)nc3n(c2=O)CCS3)c2cccc3ccccc23)c(O)nc2n1CCS2 | 3 | 1 | -3 | -5 | -10 | 37* | 26
Cc1ccc(-n2nc(C(=O)O)cc2-c2ccccc2Cl)cc1 | 6 | -1 | 0 | -5 | 5 | 1 | .
COC(=O)[C@H](CC(C)C)NC(=O)Nc1ccccc1F | 5 | 0 | 7 | -7 | -2 | 0 | .
Cc1ccc(N2CC(C(=O)Nc3cccnc3)CC2=O)cc1Cl (stereo unspecified) | -1 | 2 | -2 | -3 | -1 | -1 | .
Cc1ccc(NC(=O)Cc2nc(COC(=O)Cc3cccc(C(F)(F)F)c3)cs2)cc1 | 10 | . | -2 | . | . | 47* | 1
SMILES | PAFAH1B2 inh | PP5 inh | PAFAH1B3 inh | pPAFAH inh | PP1 inh | PAFAH2 inh | PAFAH2 FP conf
O=C1OC(c2ccccc2)(c2ccc3cc(O)ccc3c2)c2ccccc21 (stereo unspecified) | 8 | . | 6 | . | . | -11 | .
Cn1cccc1C(=O)NC(=O)COC(=O)c1ccc(S(C)(=O)=O)cc1 | 2 | . | 8 | 2 | . | -1 | .
Nc1ccc(C(=O)OCC(=O)N2CCc3ccccc3C2)cc1[N+](=O)[O-] | 4 | -2 | 1 | 4 | 0 | 51* | 46*
O=S(=O)(c1ccc(F)cc1)N1CCN(C(=S)NCc2ccccc2)CC1 | 1 | 3 | 3 | 2 | -2 | -2 | .
CC(=O)c1c(C)[nH]c(C(=O)OCC(=O)NCC(C)C)c1C | -2 | 1 | 8 | -4 | -2 | 31* | 16
COc1cc(/C=C/C(=O)OCC(=O)Nc2ccc(C)c(S(=O)(=O)N3CCCCC3)c2)ccc1O | 2 | 3 | 5 | 11 | 3 | 67* | 73*
CC(=O)NCCc1nc2ccccc2n1Cc1cc(C)ccc1C | 8 | 0 | 2 | 1 | -4 | 6 | .
COc1ccc(/C=C/C(=O)OCC(=O)Nc2ccc(Cl)cc2F)cc1S(=O)(=O)N1CCOCC1 | 3 | 3 | 4 | 2 | -3 | 73* | 48*
CC1CCCC(NC(=O)COC(=O)c2cc3ccccc3oc2=O)C1C (stereo unspecified) | 12 | . | 10 | -6 | . | 37* | 21
CCOC(=O)c1nnn(-c2nonc2-n2cccc2)c1CCl | 1 | 2 | 5 | 0 | 2 | 31* | 44*
CC1CC1C(=O)OCC(=O)Nc1ncc(Cl)cc1Cl (stereo unspecified) | 3 | 0 | 8 | 17 | -4 | 31* | 17
CCN1C[C@@H]2[C@@H]3C(=O)N(C)C(=O)[C@@H]3[C@](C)(C1=O)N2C(=O)c1ccc(F)cc1 | 4 | . | 11 | . | . | 3 | .
COc1ccc(C(=O)OCC(=O)NC2CC2)cc1S(=O)(=O)N(C)Cc1ccccc1 | 4 | -1 | 4 | 21 | -2 | 54* | 49*
O=C(NCC(=O)N(c1cccnc1)C(C(=O)NC1CCCC1)c1ccc(F)cc1)c1ccco1 (stereo unspecified) | . | 2 | . | 2 | -2 | . | .
C=CCNC(=O)c1onc(CSc2ccccc2C)c1C(=O)O | 2 | 0 | 2 | 2 | 0 | 36* | 26
NC1=NC2(CCCCC2)N=C(Nc2ccc(Br)cc2)N1 | 1 | -2 | 9 | 0 | -4 | 4 | .
CN(C)CC/C=C1/c2ccccc2COc2ccccc21 | . | -1 | . | 1 | -1 | . | .
CCCn1c(C)cc(-c2csc(N)n2)c1C | 1 | 4 | 2 | 16 | 7 | 4 | .
CCc1ccc(NC(=O)c2ccccc2SC)cc1 | 4 | -1 | -4 | 6 | 2 | -1 | .
CCc1ccc(CNC(=O)c2ccc3nc(C4CCCCC4)oc3c2)nc1 | 2 | 5 | 3 | -7 | 5 | -19 | .
Cc1ccc(S(=O)(=O)N2CCCCC2)cc1NC(=O)COC(=O)CN1C(=O)NC2(CC(C)CC(C)(C)C2)C1=O (stereo unspecified) | 6 | . | 10 | . | . | 17 | .

High-throughput results deposited in PubChem by The Scripps Research Institute Molecular Screening Center.
